Where “and” joins values, the source holds several entries; their conditions need not be identical. Equal entries are not always repeated. The whole screen tested about 5,500 compounds, of which about 2,000 (36%) were called active. Inconclusive results (about 18%) are left out. Cut-off read from the data, not from the text of the source: active = normalized growth mostly below about 0.91 (no sharp cut-off); inconclusive = no clear call, values can overlap the other calls; inactive = mostly above about 0.92. Some of the results follow.
Assay: chemical genetic growth profiling, strain panel (AID 1159580);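 note: tested at 20 µM; growth read once vehicle control cultures reached saturation at 30 °C; 1 = growth at the plate median or of vehicle wells; lower values mean less growth of the strain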
Conditions: S. cerevisiae deletion strains, growth OD

Measured: normalized growth

CCCc1cc(=O)[nH]c(=S)[nH]1
inactive: locus YAL013W, strain DEP1, stronger effect = lower value 1.02 | locus YAL021C, strain ccr4, stronger effect = lower value 1.02 | locus YAL026C, strain drs2, stronger effect = lower value 1.03 | locus YAL030W, strain snc1, stronger effect = lower value 1.02 | locus YBL061C, strain skt5, stronger effect = lower value 1.03 | locus YBR009C, strain hhf1, stronger effect = lower value 1.02 | locus YBR021W, strain FUR4, stronger effect = lower value 0.987 | locus YBR023C, strain chs3, stronger effect = lower value 1.02 | locus YBR171W, strain sec66, stronger effect = lower value 1.04 | locus YBR229C, strain ROT2, stronger effect = lower value 1 | locus YBR231C, strain swc5, stronger effect = lower value 1 | locus YBR279W, strain paf1, stronger effect = lower value 0.988 | locus YCL011C, strain gbp2, stronger effect = lower value 1.01 | locus YCL016C, strain dcc1, stronger effect = lower value 1.01 | locus YCL029C, strain bik1, stronger effect = lower value 0.994 | locus YCL069W, strain vba3, stronger effect = lower value 1.02 | locus YCR088W, strain abp1, stronger effect = lower value 1.01 | locus YDL005C, strain med2, stronger effect = lower value 1.03 | locus YDL035C, strain GPR1, stronger effect = lower value 1.01 | locus YDL040C, strain nat1, stronger effect = lower value 1.01 | locus YDL074C, strain BRE1, stronger effect = lower value 1.03 | locus YDL101C, strain DUN1, stronger effect = lower value 1.01 | locus YDL134C, strain PPH21, stronger effect = lower value 1.01 | locus YDL185W, strain tfp1, stronger effect = lower value 1.02 | locus YDL192W, strain arf1, stronger effect = lower value 1 | locus YDR001C, strain nth1, stronger effect = lower value 1.01 | locus YDR069C, strain doa4, stronger effect = lower value 1.01 | locus YDR101C, strain arx1, stronger effect = lower value 0.985 | locus YDR137W, strain rgp1, stronger effect = lower value 1.02 | locus YDR150W, strain NUM1, stronger effect = lower value 1.01 | locus YDR159W, strain sac3, stronger effect = lower value 0.995 | locus YDR162C, strain NBP2, stronger effect = lower value 1.02 | locus YDR195W, strain ref2 0.999 | locus YDR297W, strain sur2, stronger effect = lower value 1.01 | locus YDR318W, strain mcm21, stronger effect = lower value 0.985 | locus YDR334W, strain swr1, stronger effect = lower value 1.03 | locus YDR335W, strain msn5, stronger effect = lower value 1.01 | locus YDR388W, stronger effect = lower value 0.989 | locus YDR392W, strain spt3, stronger effect = lower value 0.997 | locus YDR502C, strain sam2, stronger effect = lower value 0.989 | locus YEL003W, strain gim4, stronger effect = lower value 1.01 | locus YEL037C, strain rad23, stronger effect = lower value 1.03 | locus YEL061C, strain CIN8 (second series), stronger effect = lower value 1.03 | locus YEL061C, strain CIN8, stronger effect = lower value 1.01 | locus YER015W, strain faa2, stronger effect = lower value 1.01 | locus YER016W, strain bim1, stronger effect = lower value 1 | locus YER110C, stronger effect = lower value 0.991 | locus YER111C, strain swi4, stronger effect = lower value 1 | locus YER155C, strain BEM2 (second series), stronger effect = lower value 1.04 | locus YER155C, strain BEM2, stronger effect = lower value 1.01 | locus YER167W, strain BCK2, stronger effect = lower value 1.01 | locus YFR010W, strain ubp6, stronger effect = lower value 1.02 | locus YGL078C, strain dbp3, stronger effect = lower value 0.996 | locus YGL086W, strain mad1, stronger effect = lower value 0.987 | locus YGL167C, strain pmr1, stronger effect = lower value 1.02 | locus YGL173C, strain kem1, stronger effect = lower value 1.04 | locus YGL227W, strain vid30, stronger effect = lower value 1.03 | locus YGL240W, strain doc1, stronger effect = lower value 1 | locus YGL248W, strain PDE1, stronger effect = lower value 1.01 | locus YGL253W, strain hxk2, stronger effect = lower value 0.995 | locus YGR078C, strain PAC10, stronger effect = lower value 1 | locus YGR135W, strain pre9, stronger effect = lower value 0.994 | locus YGR229C, strain SMI1, stronger effect = lower value 1.02 | locus YGR252W, strain gcn5, stronger effect = lower value 0.901 | locus YHR013C, strain ard1, stronger effect = lower value 1.09 | locus YHR027C, strain rpn1, stronger effect = lower value 1.01 | locus YHR030C, strain SLT2, stronger effect = lower value 1.02 | locus YHR079C, strain IRE1 (second series), stronger effect = lower value 0.983 | locus YHR079C, strain IRE1, stronger effect = lower value 1.03 | locus YHR094C, strain hxt1, stronger effect = lower value 0.993 | locus YHR129C, strain ARP1, stronger effect = lower value 1.02 | locus YHR142W, strain chs7, stronger effect = lower value 1.05 | locus YHR200W, strain rpn10, stronger effect = lower value 1.01 | locus YIL066C, strain RNR3, stronger effect = lower value 1 | locus YIL073C, strain SPO22, stronger effect = lower value 0.955 | locus YIL125W, strain kgd1, stronger effect = lower value 1 | locus YIR030C, strain dcg1, stronger effect = lower value 0.998 | locus YJL092W, strain hpr5, stronger effect = lower value 1.02 | locus YJL095W, strain BCK1 (second series), stronger effect = lower value 1.02 | locus YJL095W, strain BCK1, stronger effect = lower value 1.01 and 0.999 | locus YJL115W, strain asf1, stronger effect = lower value 1.02 | locus YJL129C, strain trk1, stronger effect = lower value 1.01 | locus YJL134W, strain LCB3, stronger effect = lower value 1.01 | locus YJL154C, strain vps35, stronger effect = lower value 1 | locus YJL164C, strain tpk1, stronger effect = lower value 1.02 | locus YJL166W, strain qcr8, stronger effect = lower value 1.04 | locus YJL168C, strain set2, stronger effect = lower value 0.989 | locus YJL187C, strain SWE1 (second series), stronger effect = lower value 1.01 | locus YJR043C, strain POL32, stronger effect = lower value 1 | locus YJR066W, strain TOR1, stronger effect = lower value 0.971
